The full ranking holds about 18,000 sequences; the median of “TetR repression strength (sort-seq, GFP reporter)” is about 0.23, and the highest 2% start at about 0.68. The full list was thinned out, with the highest values kept by preference.
Molecular target: TetR (class B, Tn10) (UniProt P04483)
Assay: TetR repression strength (sort-seq, GFP reporter) (relative to tetO2 = 1); higher = stronger repression
Conditions: E. coli
Method in brief: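 Repression strength is the top bin index plus one minus the read-weighted mean bin, relative to the unaltered operator's value. A low-copy library in E. coli SIG10-MAX randomized eight operator positions between a constitutive promoter and sfGFP, with TetR expressed constitutively; cells grew 5 h at 37 °C in LB with 50 µg/mL chloramphenicol and 10^6 were FACS-sorted into 13 bins that were each Illumina-sequenced. Three independent transformations were averaged, keeping only members with ≥30 reads in all replicates and CV ≤0.5.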

Chain of TetR (class B, Tn10) (P04483 whole entry): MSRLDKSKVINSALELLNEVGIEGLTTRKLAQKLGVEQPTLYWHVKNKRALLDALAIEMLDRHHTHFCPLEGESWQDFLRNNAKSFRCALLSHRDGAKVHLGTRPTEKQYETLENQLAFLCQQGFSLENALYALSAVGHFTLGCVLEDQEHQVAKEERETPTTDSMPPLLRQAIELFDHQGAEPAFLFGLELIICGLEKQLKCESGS

| Sequence | TetR repression strength |
| --- | --- |
| TCCCCCTCAGTTGATGAGA | 0.262 |
| TCCCCATCAGTAACGGAGA | 0.304 |
| TCCCGCACAGTTATAGAGA | 0.275 |
| TCCCATAGAGTACTGGAGA | 0.169 |
| TCCCTCGTAGTCTAAGAGA | 0.142 |
| TCCCGTTAAGTGCCTGAGA | 0.419 |
| TCCCAGATAGTCGCGGAGA | 0.108 |
| TCCCATTCAGTGCACGAGA | 0.691 |
| TCCCGAGCAGTATCGGAGA | 0.138 |
| TCCCTATCAGTGGTCGAGA | 0.532 |
| TCCCGTCAAGTTCATGAGA | 0.15 |
| TCCCTATAAGTGAGTGAGA | 0.693 |
| TCCCGATCAGTGTTAGAGA | 0.556 |
| TCCCCGAGAGTTGGGGAGA | 0.104 |
| TCCCCTGCAGTGGGGGAGA | 0.225 |
| TCCCGATTAGTCTTTGAGA | 0.0932 |
| TCCCGCAAAGTCAGGGAGA | 0.273 |
| TCCCGGTTAGTATGCGAGA | 0.19 |
| TCCCCACTAGTCCGTGAGA | 0.279 |
| TCCCTGCAAGTACCTGAGA | 0.308 |
| TCCCCATCAGTTCCTGAGA | 0.721 |
| TCCCTATGAGTTATAGAGA | 0.439 |
| TCCCGTTGAGTGTATGAGA | 0.181 |
| TCCCCGGGAGTGTGGGAGA | 0.207 |
| TCCCATAAAGTGACGGAGA | 0.305 |
| TCCCTAGCAGTAGTAGAGA | 0.681 |

| Sequence | TetR repression strength |
| --- | --- |
| TCCCTCTCAGTACTAGAGA | 0.283 |
| TCCCCGTGAGTCAGGGAGA | 0.152 |
| TCCCTATTAGTGTGTGAGA | 0.219 |
| TCCCCAGTAGTGGGGGAGA | 0.14 |
| TCCCCTGTAGTCGGGGAGA | 0.858 |
| TCCCTATCAGTCACCGAGA | 0.789 |
| TCCCTGTGAGTTCGAGAGA | 0.719 |
| TCCCCAGGAGTGGTAGAGA | 0.189 |
| TCCCTATTAGTTGGGGAGA | 0.483 |
| TCCCTTATAGTGCCTGAGA | 0.162 |
| TCCCCAAGAGTTATAGAGA | 0.281 |
| TCCCACTCAGTGAGGGAGA | 0.255 |
| TCCCAAAAAGTTCCGGAGA | 0.0327 |
| TCCCATGCAGTGCACGAGA | 0.17 |
| TCCCTGGTAGTGAGAGAGA | 0.326 |
| TCCCGCTTAGTGTCAGAGA | 0.634 |
| TCCCGTACAGTTCATGAGA | 1.18 |
| TCCCGGTCAGTCCTCGAGA | 0.15 |
| TCCCCCTGAGTAGTAGAGA | 0.207 |
| TCCCCTGGAGTCGGGGAGA | 0.222 |
| TCCCTTTAAGTAAGTGAGA | 0.247 |
| TCCCTGCCAGTCTGCGAGA | 0.24 |
| TCCCTACTAGTCCTCGAGA | 1.12 |
| TCCCCGTCAGTAGGCGAGA | 0.243 |
| TCCCTATAAGTGATAGAGA | 0.994 |
| TCCCGGCCAGTCAAAGAGA | 0.406 |

| Sequence | TetR repression strength |
| --- | --- |
| TCCCGGGCAGTATTCGAGA | 0.136 |
| TCCCTTTAAGTCGACGAGA | 0.285 |
| TCCCTAGTAGTACGAGAGA | 1.22 |
| TCCCTATCAGTGACGGAGA | 0.472 |
| TCCCACTGAGTTGGAGAGA | 0.16 |
| TCCCGATGAGTTAGCGAGA | 0.201 |
| TCCCCGGGAGTATCAGAGA | 0.332 |
| TCCCTAAGAGTACCAGAGA | 0.429 |
| TCCCCAACAGTCTTGGAGA | 0.692 |
| TCCCAGCCAGTTTTGGAGA | 0.298 |
| TCCCTCGTAGTCTGAGAGA | 1.03 |
| TCCCATCTAGTATCGGAGA | 0.908 |
| TCCCCAACAGTTAGGGAGA | 0.218 |
| TCCCGGGGAGTTGTGGAGA | 0.215 |
| TCCCCGCAAGTCTAGGAGA | 0.739 |
| TCCCAGGTAGTAATAGAGA | 0.443 |
| TCCCTGGCAGTTTGCGAGA | 0.65 |
| TCCCTTTGAGTGATTGAGA | 0.263 |
| TCCCTTCGAGTCCGAGAGA | 0.228 |
| TCCCAGAGAGTAGACGAGA | 0.217 |
| TCCCGGTCAGTGGCCGAGA | 0.523 |
| TCCCGGTGAGTGACCGAGA | 0.207 |
| TCCCTATCAGTTTTTGAGA | 0.472 |
| TCCCAGCGAGTGCAAGAGA | 0.364 |
| TCCCTTCTAGTCTAAGAGA | 0.306 |
| TCCCTATGAGTGACCGAGA | 0.604 |

| Sequence | TetR repression strength |
| --- | --- |
| TCCCATAGAGTGCGTGAGA | 0.18 |
| TCCCTTGCAGTATGAGAGA | 0.157 |
| TCCCGTGCAGTGATAGAGA | 0.647 |
| TCCCGGGGAGTGTCCGAGA | 0.125 |
| TCCCTGCTAGTGAAGGAGA | 0.649 |
| TCCCCCAAAGTGAAGGAGA | 0.104 |
| TCCCAAGGAGTGGGTGAGA | 0.185 |
| TCCCGCCAAGTCCCGGAGA | 1.1 |
| TCCCTCGAAGTGCTTGAGA | 0.406 |
| TCCCTATTAGTGATAGAGA | 0.878 |
| TCCCATAGAGTATGGGAGA | 0.0311 |
| TCCCGTGGAGTGTCCGAGA | 0.821 |
| TCCCGGAAAGTCTAGGAGA | 0.216 |
| TCCCCCGGAGTAGAGGAGA | 0.187 |
| TCCCAGTCAGTGGCGGAGA | 0.205 |
| TCCCCAGCAGTTTCCGAGA | 0.275 |
| TCCCTCGAAGTGATCGAGA | 0.343 |
| TCCCCATTAGTGGAGGAGA | 0.275 |
| TCCCAAAGAGTGGGCGAGA | 0.0498 |
| TCCCAGCGAGTGACGGAGA | 0.207 |
| TCCCAGGGAGTTTTAGAGA | 0.305 |
| TCCCGTCCAGTCTGAGAGA | 0.152 |
| TCCCTGGCAGTGATAGAGA | 0.489 |
| TCCCTGGTAGTGACAGAGA | 1.03 |

— a collection of fitness landscapes (doi:10.1038/s41467-024-54723-y)
